Values joined by “and” are separate entries in the source; they are usually repeats but may differ in a detail not shown here. Equal entries are not always repeated. The source holds several records for some structures; these can differ, active in one and inactive in another. Active and inactive are the calls of the source. Rule for the calls: active = hit-call score of the fitted dose curve at least 0.9, where 1 is the maximum; inactive = score below 0.9.
Columns and labels:
[1] = read-out: Basic fibroblast growth factor (bFGF), FGF2 (gene 2247); assay: BSK_MyoF_bFGF: BioMAP Diversity Plus: MyoF Assay for Basic fibroblast growth factor (bFGF) Biomarker Activity (AID 2284246); conditions: primary human lung fibroblasts
How it was run: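 Human lung fibroblast cultures were dosed and measured 24 h later in 96-well format. bFGF biomarker levels quantified by ELISA, with activity fitted in the positive direction against DMSO.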

[2] = read-out: Collagen IV, COL4A1 (gene 1282); assay: BSK_MyoF_CollagenIV: BioMAP Diversity Plus: MyoF Assay for Collagen IV Biomarker Activity (AID 2284247); conditions: primary human lung fibroblasts
How it was run: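 Primary human lung fibroblasts (MyoF system) dosed 24 h; Collagen IV measured by ELISA. Activity fitted in positive direction against DMSO; cytotoxicity tracked by SRB total-protein staining in parallel cultures.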

[3] = read-out: Monokine induced gamma interferon (MIG), CXCL9 (gene 4283); assay: BSK_KF3CT_MIG: BioMAP Diversity Plus: KF3CT Assay for Monokine induced gamma interferon (MIG) Biomarker Activity (AID 2284248); conditions: primary human keratinocytes with fibroblasts
How it was run: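 Human keratinocyte plus foreskin fibroblast primary co-culture dosed with test chemical for 24 h; MIG level measured by ELISA and fitted in the positive direction against DMSO as baseline.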

[4] = read-out: Vascular cell adhesion molecule 1 (VCAM1), VCAM1 (gene 7412); assay: BSK_BF4T_VCAM1: BioMAP Diversity Plus: BF4T Assay for Vascular cell adhesion molecule 1 (VCAM1) Biomarker Activity (AID 2284249); conditions: primary human bronchial epithelial cells with fibroblasts
How it was run: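 Human bronchial epithelial cell and dermal fibroblast co-culture exposed 24 h. VCAM-1 measured by ELISA; parallel SRB total-protein staining for cytotoxicity. Fitted in positive direction relative to DMSO.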

[5] = read-out: Collagen I, COL1A1 (gene 1277); assay: BSK_hDFCGF_CollagenI: BioMAP Diversity Plus: hDFCGF Assay for Collagen I Biomarker Activity (AID 2284250); conditions: primary human foreskin fibroblasts
How it was run: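 Primary human foreskin fibroblasts exposed to chemical for 24 h; Collagen I levels measured by ELISA. Cytotoxicity checked by SRB total-protein staining in parallel cultures.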

[6] = read-out: Interferon-inducible T-cell alpha chemoattractant (ITAC), CXCL11 (gene 6373); assay: BSK_hDFCGF_ITAC: BioMAP Diversity Plus: hDFCGF Assay for Interferon-inducible T-cell alpha chemoattractant (ITAC) Biomarker Activity (AID 2284251); conditions: primary human foreskin fibroblasts
How it was run: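 Primary human foreskin fibroblasts (hDFCGF system) treated for 24 h; I-TAC quantified by ELISA. Gain-direction fitting versus DMSO; parallel SRB staining of total protein flagged overt cytotoxicity.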

[7] = read-out: Plasminogen activator inhibitor-1 (PAI1), SERPINE1 (gene 5054); assay: BSK_KF3CT_PAI1: BioMAP Diversity Plus: KF3CT Assay for Plasminogen activator inhibitor-1 (PAI1) Biomarker Activity (AID 2284252); conditions: primary human keratinocytes with fibroblasts
How it was run: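 Human keratinocyte/foreskin fibroblast co-culture dosed for 24 h; PAI-1 measured by ELISA, fitted in positive direction against DMSO baseline. Parallel SRB total-protein staining (0.1% SRB, 560 nm) assesses overt cytotoxicity.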

[8] = read-out: Monocyte Chemoattractant Protein-1 (MCP1), CCL2 (gene 6347); assay: BSK_IMphg_MCP1: BioMAP Diversity Plus: IMphg Assay for Monocyte Chemoattractant Protein-1 (MCP1) Biomarker Activity (AID 2284253); conditions: primary human endothelial cells with macrophages
How it was run: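 Human venular endothelial cells co-cultured with macrophages; MCP-1 measured by ELISA 24 hours post-dose and fitted against DMSO. Cytotoxicity monitored by SRB total-protein staining in parallel cultures.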

[9] = read-out: Interleukin-8 (IL8), CXCL8 (gene 3576); assay: BSK_KF3CT_IL8: BioMAP Diversity Plus: KF3CT Assay for Interleukin-8 (IL8) Biomarker Activity (AID 2284254); conditions: primary human keratinocytes with fibroblasts
How it was run: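 Human primary keratinocyte plus foreskin fibroblast co-culture dosed with test chemicals; IL-8 measured by ELISA 24 h after dosing. Activity fitted in the positive direction relative to DMSO negative control.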

[10] = read-out: Macrophage Inflammatory Protein-1 Alpha (MIP1a), CCL3 (gene 6348); assay: BSK_IMphg_MIP1a: BioMAP Diversity Plus: IMphg Assay for Macrophage Inflammatory Protein-1 Alpha (MIP1a) Biomarker Activity (AID 2284255); conditions: primary human endothelial cells with macrophages
How it was run: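 Co-culture of human venular endothelial cells and macrophages exposed to compounds for 24 h; MIP-1a measured by ELISA relative to DMSO. Cytotoxicity assessed in parallel cultures by sulforhodamine B total-protein staining at 560 nm.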

[11] = read-out: Plasminogen activator inhibitor-1 (PAI1), SERPINE1 (gene 5054); assay: BSK_MyoF_PAI1: BioMAP Diversity Plus: MyoF Assay for Plasminogen activator inhibitor-1 (PAI1) Biomarker Activity (AID 2284256); conditions: primary human lung fibroblasts
How it was run: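 ELISA read-out of PAI-1 from primary human lung fibroblast cultures 24 h after dosing; gain-of-signal fit versus DMSO control.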

CD69, CD69 (gene 969) = assay: BSK_IMphg_CD69: BioMAP Diversity Plus: IMphg Assay for CD69 Biomarker Activity (AID 2284257); conditions: primary human endothelial cells with macrophages
How it was run: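 Human venular endothelial cells co-cultured with macrophages; CD69 quantified by ELISA 24 h after compound addition. Activity fitted in the positive direction relative to DMSO baseline; cytotoxicity tracked in parallel cultures via SRB total-protein staining.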

[12] = read-out: Eotaxin 3, CCL26 (gene 10344); assay: BSK_BF4T_Eotaxin3: BioMAP Diversity Plus: BF4T Assay for Eotaxin 3 Biomarker Activity (AID 2284258); conditions: primary human bronchial epithelial cells with fibroblasts
How it was run: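 Co-culture of human bronchial epithelial cells and dermal fibroblasts, exposed to chemicals for 24 h versus DMSO. Eotaxin-3 quantified by ELISA; cytotoxicity checked in parallel cultures by sulforhodamine B total-protein staining.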

[13] = read-out: Monocyte Chemoattractant Protein-1 (MCP1), CCL2 (gene 6347); assay: BSK_BF4T_MCP1: BioMAP Diversity Plus: BF4T Assay for Monocyte Chemoattractant Protein-1 (MCP1) Biomarker Activity (AID 2284259); conditions: primary human bronchial epithelial cells with fibroblasts
How it was run: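 Co-culture of bronchial epithelial cells and dermal fibroblasts dosed with chemical; MCP-1 measured by ELISA 24 h later. Activity fitted in positive direction versus DMSO; cytotoxicity checked by SRB staining in parallel cultures.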

[14] = read-out: Intercellular Adhesion Molecule 1 (ICAM1), ICAM1 (gene 3383); assay: BSK_BF4T_ICAM1: BioMAP Diversity Plus: BF4T Assay for Intercellular Adhesion Molecule 1 (ICAM1) Biomarker Activity (AID 2284260); conditions: primary human bronchial epithelial cells with fibroblasts
How it was run: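 Co-culture of human bronchial epithelial cells and dermal fibroblasts exposed 24 h to chemical; cell-surface ICAM-1 quantified by ELISA. Parallel SRB total-protein staining assessed cytotoxicity; activity fitted relative to DMSO.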

[15] = read-out: Interleukin-8 (IL8), CXCL8 (gene 3576); assay: BSK_MyoF_IL8: BioMAP Diversity Plus: MyoF Assay for Interleukin-8 (IL8) Biomarker Activity (AID 2284261); conditions: primary human lung fibroblasts
How it was run: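 ELISA read-out of IL-8 from primary human lung fibroblasts, 24 h post-dose; positive-direction curve fitting relative to DMSO vehicle baseline.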

CD90, THY1 (gene 7070) = assay: BSK_BF4T_CD90: BioMAP Diversity Plus: BF4T Assay for CD90 Biomarker Activity (AID 2284262); conditions: primary human bronchial epithelial cells with fibroblasts
How it was run: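 Co-culture of human bronchial epithelial cells and dermal fibroblasts, 24 h compound exposure. Cell-surface CD90 measured by ELISA relative to DMSO; parallel SRB total-protein staining for cytotoxicity.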

[16] = read-out: Interleukin-8 (IL8), CXCL8 (gene 3576); assay: BSK_BF4T_IL8: BioMAP Diversity Plus: BF4T Assay for Interleukin-8 (IL8) Biomarker Activity (AID 2284263); conditions: primary human bronchial epithelial cells with fibroblasts
How it was run: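 Human bronchial epithelial cells with dermal fibroblasts co-culture; IL-8 measured by ELISA 24 hours after dosing, fitted vs DMSO. Cytotoxicity tracked in parallel cultures by SRB total-protein staining.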

[17] = read-out: Interleukin-1 alpha (IL1a), IL1A (gene 3552); assay: BSK_BF4T_IL1a: BioMAP Diversity Plus: BF4T Assay for Interleukin-1 alpha (IL1a) Biomarker Activity (AID 2284264); conditions: primary human bronchial epithelial cells with fibroblasts
How it was run: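 Human bronchial epithelial cells co-cultured with dermal fibroblasts, dosed and read at 24 h. Secreted/surface IL-1α quantified by ELISA; gain-of-signal fitted relative to DMSO baseline. Parallel SRB total-protein staining tracked cytotoxicity.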

Decorin, DCN (gene 1634) = assay: BSK_MyoF_Decorin: BioMAP Diversity Plus: MyoF Assay for Decorin Biomarker Activity (AID 2284265); conditions: primary human lung fibroblasts
How it was run: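 Human lung fibroblasts in the MyoF system were exposed to compound for 24 h, after which decorin was quantified by ELISA. Activity was fitted in the positive direction relative to DMSO negative control.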

Measured: AC50

CCNS(=O)(=O)C(F)(F)C(F)(F)C(F)(F)C(F)(F)C(F)(F)C(F)(F)C(F)(F)C(F)(F)F
active: [1] 46.5 µM and 50.8 µM | [2] 54.7 µM and 7.29 µM | [3] 46 µM | [4] 15.4 µM and 14.3 µM | [5] 46.9 µM and 38.3 µM | [6] 24.8 µM and 27.5 µM | [7] 39.7 µM and 39.3 µM | [8] 41.4 µM and 36.9 µM | [10] 35 µM | [11] 58.4 µM and 51.1 µM | CD69, CD69 (gene 969) 38.4 µM and 39.2 µM | [12] 7.65 µM and 6.97 µM | [13] 18.6 µM and 22.6 µM | [14] 30 µM and 25 µM | [15] 41.5 µM and 45.6 µM | [17] 36.5 µM and 44.4 µM | Decorin, DCN (gene 1634) 40.9 µM and 45.6 µM
inactive: [3] | [9] | [10] | CD90, THY1 (gene 7070) | [16]

— PubChem BioAssay (EPA / NIEHS)
